Screens (PubChem)
KCNQ2 block: blocks the rat KCNQ2 potassium channel; B-score at 10 µM; CHO-K1 KCNQ2, FluxOR thallium flux, 20 min; hits give low values; O88943; actives 1.1% (n = 310,000);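 active = fluorescence ratio B-score at most minus 3 library SDs, with starting brightness B-score within 2 library SDs, cut at about -5.5 in these data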
KCNQ2 pot: KCNQ2 (rat) channel potentiation | O88943 | B-score at 10 µM | CHO-K1 KCNQ2, FluxOR thallium flux fluorescence; hits give high values | AID 2239 | actives 0.54% (n = 310,000);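 active = fluorescence ratio B-score at least 3 SD of library B-scores, with initial fluorescence B-score within 3 of them, cut at about 5.3 in these data; same plate scores as AID 2156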;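 note: B-score of peak minus minimum over baseline fluorescence ratio after K+ and Tl+ stimulus; positive B-score means potentiation of KCNQ2 with more thallium influx and brighter signal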
Kir21 conf inh: confirmation of mouse Kir2.1 potassium channel inhibitors. shares compounds with KCNQ2 pot. Kir2.1-expressing cells, FluxOR thallium flux fluorescence; hits give low values. Tl flux remaining, % of negative control (hits give low values), % at 10 µM. actives 41% (n = 2,300). AID 2032;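 active = Primary-screen hit whose thallium flux fell at least 3 control SD below untreated wells in both duplicates, with normal baseline fluorescence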
Target sequence (P35561 whole entry, looked up): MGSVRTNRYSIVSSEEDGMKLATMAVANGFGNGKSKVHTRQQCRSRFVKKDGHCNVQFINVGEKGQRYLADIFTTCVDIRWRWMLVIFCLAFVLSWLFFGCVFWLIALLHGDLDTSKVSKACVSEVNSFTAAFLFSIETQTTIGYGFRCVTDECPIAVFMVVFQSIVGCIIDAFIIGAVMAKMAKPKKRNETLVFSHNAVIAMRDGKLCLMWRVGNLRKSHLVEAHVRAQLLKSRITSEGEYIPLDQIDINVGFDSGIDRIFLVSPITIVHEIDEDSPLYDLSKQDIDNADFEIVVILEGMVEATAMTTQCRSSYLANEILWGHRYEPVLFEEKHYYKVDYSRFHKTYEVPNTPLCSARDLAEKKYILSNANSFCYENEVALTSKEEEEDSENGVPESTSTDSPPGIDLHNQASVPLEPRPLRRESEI
HEK293 ctr: parental HEK293 activity in Kir2.1 inhibitor counter-screen; shares compounds with KCNQ2 pot; parental HEK293 cells, FluxOR thallium flux fluorescence; 0% = unstimulated blank wells; FluxOR signal as % of negative control (100 = no effect), % at 10 µM; actives 19% (n = 2,300); AID 2105;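 active = dye signal at least 3 control SD above or below untreated wells in both duplicates, raw fluorescence within 3, either direction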;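 note: percent is based on the flux ratio of peak minus minimum fluorescence over baseline F0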
CHO-K1 ctr: counter-screen for KCNQ2 potentiators: effect in parental CHO-K1 cells. shares compounds with KCNQ2 pot. FluxOR thallium flux fluorescence; zero = vehicle mean+3SD, 100% = vehicle-minus-blank window. activity increase over 3SD of controls, % at 10 µM. actives 43% (n = 1,200). AID 2282;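 active = signal rise of at least 3 SD above the untreated control mean, in both duplicate wells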;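 note: counter screen of KCNQ2 potentiator hits so any rise reflects channel-independent effects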
KCNQ1 pot spec: selectivity of KCNQ2 potentiators: effect on human KCNQ1 | shares compounds with KCNQ2 pot | CHO KCNQ1 stable, FluxOR thallium flux fluorescence; beyond 3SD, as % of vehicle-control signal | activation over 3SD threshold, % at 10 µM | actives 28% (n = 1,200);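 active = fluorescence ratio rise of at least 3 SD of vehicle wells above their mean, in both replicate wells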
KCNQ2 pot confirm: rat KCNQ2 channel potentiator confirmation; shares compounds with KCNQ2 pot; CHO-KCNQ2 cells, FluxOR thallium flux fluorescence; potentiation, less the hit threshold, % at 10 µM; actives 68% (n = 1,200);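 active = fluorescence ratio rising 3 SD or more over the vehicle control mean in both replicates, plus primary screen hit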;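 note: peak minus minimum thallium fluorescence divided by baseline after K/Tl stimulus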
Kir2-1 sel: selectivity of KCNQ2 potentiators: effect on mouse Kir2.1. shares compounds with KCNQ2 pot. HEK293 Kir2.1, FluxOR thallium flux fluorescence. activity over 3SD threshold, % at 10 µM. actives 2% (n = 1,200). AID 2345;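 active = fluorescence ratio rise of at least 3 SD above the vehicle-control mean, seen in both replicates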
KCNQ2 W236L MoA: KCNQ2 potentiators acting on retigabine-insensitive rat KCNQ2 W236L mutant; AID 2558; CHO KCNQ2-W236L, automated patch clamp current; actives 10% (n = 940); current increase over 3SD of negative controls (%), hits give high values, % at 25 µM; shares compounds with KCNQ2 pot;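 active = current increase at least 3 SD of the untreated controls above them in both duplicate recordings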
A number is an active result; 0 = inactive; - = not tested or not shown. This is a sample that favours compounds with a hit; in the whole collection about 1.6% have one here.

SMILES	KCNQ2 block	KCNQ2 pot	Kir21 conf inh	HEK293 ctr	others
COc1ccc(C)cc1-n1nnnc1SCc1cc(=O)n2cc(C)ccc2n1	0	0	-	-
NCC12CC3CC(C1)CC(c1ccc(Br)cc1)(C3)C2	0	-	34%	0
COc1cc([N+](=O)[O-])cc(/C=N/NC(=O)C(C)Nc2cccc3ccccc23)c1O (stereo unspecified)	0	0	-	-
O=C(CCc1ccc(S(=O)(=O)N2CCOCC2)cc1)N/N=C/c1ccc(O)c(O)c1O	0	-	-	-
CCc1nnc(NC(=O)c2nc(S(=O)(=O)Cc3cccc(C)c3)ncc2Cl)s1	0	18	-	-	CHO-K1 ctr=5.0;KCNQ1 pot spec=0;KCNQ2 pot confirm=64;Kir2-1 sel=0;KCNQ2 W236L MoA=19%
COc1cc(CNc2ccc(C(=O)O)cc2)cc(Br)c1OCC(=O)NC(C)(C)C	0	-	-	-
O=C(NC(=S)N1CCN(c2nc(-c3ccccc3)cs2)CC1)c1cncc(Br)c1	0	17	0	247%	CHO-K1 ctr=0;KCNQ1 pot spec=0;KCNQ2 pot confirm=18;Kir2-1 sel=0;KCNQ2 W236L MoA=0
CCOC(=O)Cn1c(=N)n(CCOc2ccc3ccccc3c2)c2ccccc21	0	-	27.5%	0
CCCn1cc(CN2CCC(N3CCC(C(=O)N4CCOCC4)CC3)CC2)c(C)n1	0	0	-	-
O=C(NC(=S)N(Cc1ccccc1)c1ccccn1)C1CC1	0	-	-	-
CC(NC(=O)Cc1ccc([N+](=O)[O-])cc1)c1ccc2c(c1)OCO2 (stereo unspecified)	0	-	-	-
CC(=O)Nc1ccc(NC(=O)c2ccccc2N(C)S(=O)(=O)c2ccc(C)cc2)cc1	0	0	-	-
Cc1cc(C(=O)NCc2ccc3c(c2)OCO3)ccc1[N+](=O)[O-]	0	0	-	-
O=C(NNC1=C(C(=O)C(F)(F)F)CCC1)c1cccc(Cl)c1	0	0	-	-
N/C(=N\OS(=O)(=O)c1ccc(Br)cc1)c1ccncc1	0	5.6	0	0	CHO-K1 ctr=24;KCNQ1 pot spec=0;KCNQ2 pot confirm=0;Kir2-1 sel=0
COc1ccc(NC(=O)CC2C(=O)N(c3ccc(OC)cc3)C(=O)N2Cc2ccc(OC)c(OC)c2)cc1 (stereo unspecified)	0	-	-	-
CCn1c2ccccc2c2cc(NC(=O)COC(=O)c3cc(S(N)(=O)=O)c(Cl)cc3Cl)ccc21	0	-	-	-
CC1CCN(C(=O)COc2ccc3ccccc3c2Br)CC1	0	16	0	0	CHO-K1 ctr=0;KCNQ1 pot spec=0;KCNQ2 pot confirm=32;Kir2-1 sel=0;KCNQ2 W236L MoA=0
Cc1cccc(N2CCN(C(=O)N3CCCCC3)CC2)c1C	0	-	-	-
CC1(C)Cc2cccc(OCC(=O)N3CCN(c4cccc(Cl)c4)CC3)c2O1	0	-	-	-
Cc1onc(-c2ccccc2)c1C(=O)NC(=S)Nc1sc2c(c1C#N)CCCC2	0	0	-	-
CCOC(=O)c1c(CSc2ccc(CC)cc2)oc2ccc(O)c(CN(C)C)c12	-5.8	0	16%	0
COc1cccc(OCCCCSc2ncccn2)c1	0	-	-	-
CCc1ccc(S(=O)(=O)NCCOc2cccc3cccnc23)cc1	0	-	70%	0
COc1ccc(C(CC(=O)Nc2ccccn2)N2Cc3ccccc3C2=O)cc1OC (stereo unspecified)	0	0	-	-
CNC(=O)c1nnsc1S(=O)c1ccc(Cl)cc1 (stereo unspecified)	0	-	66%	65%
Cc1ccc(S(=O)(=O)N2CCC(=O)N(C(COCc3cccc(Cl)c3)Cc3ccccc3)CC2)cc1 (stereo unspecified)	0	-	-	-
O=C(CSc1ccccc1)N/N=C/c1ccccc1O	0	6	0	0	CHO-K1 ctr=0;KCNQ1 pot spec=0;KCNQ2 pot confirm=25;Kir2-1 sel=0;KCNQ2 W236L MoA=0
O=S(=O)(Nc1ccc(C(F)(F)F)cn1)c1ccccc1	0	-	-	-
CC(C)c1ccc(C(=O)N(c2ccccn2)C(C)c2ccco2)cc1 (stereo unspecified)	0	-	-	-
